# System: VDR:RXRa (NR concentration 270 nM, RXRa partner concentration 90 nM)
# Test: PBM binding z-score (relative to random genomic background probes); higher = stronger binding; sequences stand for … in GC…GCGATTGACAGCGTAGAATGAAGG
# Experimental: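 Protein-binding microarray (Agilent 4x180K custom design, double-stranded 60-nt probes: 5' GC cap, 34-nt variable region, 24-nt constant primer region; full probe sequence given). Purified or IVT nuclear receptor:RXRα heterodimers (3:1 NR:RXRα, mostly 270:90 nM) or homodimers were incubated for 1 h in PBS with 2% milk and no ligand, then detected with Alexa488 antibodies. Fluorescence from o1-orientation probes (~5 replicates averaged) was converted to z-scores against 500 random hg19 background probes. Variable regions are seed direct-repeat (DR0–DR5) sites, all their single-nucleotide variants and half-site ablations.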
row,Sequence,PBM binding z-score
1,TCTATTAGTTGAAGGGCAACCCACGAGTCCGTTT,1.1
2,TCTTGTAGATCAATAGAGGTTAAGAGAGTGCGCT,2.79
3,TTACCAAGCTGAGCTGAGGTCGTTGATCCAACTC,0.877
4,CCCACTGGGGCAGAAAGGTTACCATACCATCCGG,0.905
5,ATCTCTAGGTAAAGTTCTGTGAAAGATCGATAGA,0.335
6,CAAACTCGGTCACCGGAAGGTCAAAGTCCGCATG,4.77
7,TCTTGTAGATCAACGGGAGGTTAAGAAAGATCGA,0.477
8,TTACCAAGGTGAGCTGAGGTCGTTGTTCCAACTC,4.15
9,CGAACGAAGGCATGAGTTGATAGCAAATGCCGAT,-0.373
10,ATCTGTAGGTTAGCTGGGGTCATTCAGACTAGGC,6.14
11,TCATATCGGTAAACAGGTGAAAGTCCGTAAGTTA,0.935
12,GAAACAGGGTCAAGGCCAGAGTACGCGTATTGAT,4.6
13,CTAACTAGGTCAAGAGGTCAAAGTCCGCTTCCCG,6
14,CCTGCTAGCTCAATGGTCAGCTAAAGCAGCTCGC,-0.686
15,TGCATGAGGTTAAAGATCAGGGAACGTGGCGTCG,2.1
16,AGAATGAGGTTAGTAAGATCAGGGAATTGCGGTC,0.837
17,AGAACGAGGCCAATGAGTTGATAGCACGGGTGGC,3.09
18,TGAATGAGCTTAAAGATCAGGGAACGTGGCGTCG,-0.548
19,CCTATTAGTTGACCATAAAGGCAACCGAAGCTCG,0.841
20,CCTATTCGTTGACCATAAGGGCAACCGAAGCTCG,0.983

row,Sequence,PBM binding z-score
1,TTACCAAGATGAAAGGTCGTTGATGCACGCCTTG,1.69
2,ATACCAAGGTGATCGGGAGGTCGTTGATACTAAC,2.58
3,CAAACTAGGTCAAAGGTCAAATTCGAGCCAACCA,6.75
4,ATCGAAAGGTCGTGAGGTGAGAATACAGAAAGGC,3.48
5,ATCACTAGGTAAAGTTCAGTGAAAGATCGATAGA,1.21
6,ATACCAAGGTGATCGTCAGGTCGTTGATACTAAC,1.36
7,ATATGTAGGCTAAGGGTCATTCAGGTTGGTTCGC,5.13
8,TCTAGTTGGTCTCGGAGGTCACACACGACGGGTA,3.75
9,AGAATGAGGTTATAGGTAGATCAGGGAAGAAAGT,1.44
10,CCGAGTAGGTTATGGGGAATTCAGGCAACGGTGA,0.0968
11,AGAATGAGCTTAAGATCAGGGAAACAGAATACAT,-0.396
12,TCTTGTAGATCAATCAGGTTAAGAAAGCCTGAGT,1
13,TCATATAGGTAAATGCTAGGTGAAAGTTCGATCT,1.22
14,ATCTCTAGGCAAGACTCAGTTCAGTGAAGAACGC,-0.0651
15,ATATGTAAGTTAAGGGTCATTCAGGTTGGTTCGC,5.46
16,TAGCCTAGGTCATGCGGGCTAGTATAGTGTCGGC,2.11
17,ACAGACAGGTAATGAAGGTAACTCAGGCTATCAT,0.244
18,TCATATACGTAAACAGGTGAAAGTCCGTAAGTTA,1.38
19,TGAATGAGGTTAAAGATCAGCGAACGTGGCGTCG,1.75
20,TCGCCTAGGTCATTGGGCCAGTATAGTACGCATC,2.23
